The panel holds about 83,000 compounds, 20% with a hit somewhere; the sample as a whole holds those more often.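 In brief: 96-well plates, 48 h treatment, single concentration, percent growth endpoint.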 Active and inactive are the calls of the source. Rule for the calls: active = growth percent below 10; inactive = the rest.
Columns and labels:
Assay in all cases: NCI-60 one-dose screen, 48 h (100 = growth as untreated, 0 = no growth, -100 = all killed)
Details in all cases: 10 µM unless noted
[1] = system: NCI-H23 lung
[2] = system: NCI-H226 lung
[3] = system: NCI-H322M lung
[4] = system: HOP-62 NSCLC
[5] = system: NCI-H460 lung
[6] = system: HOP-92 NSCLC
[7] = system: NCI-H522 lung
[8] = system: A549/ATCC NSCLC
[9] = system: 786-0 renal
[10] = system: COLO 205 colon

Structure (SMILES)	growth [1]	growth [2]	growth [3]	growth [4]	growth [5]	growth [6]	growth [7]	growth [8]	growth [9]	growth [10]
C=C1C(=O)O[C@H]2[C@H]1CC/C(Cn1cc(-c3ccsc3)nn1)=C\CC[C@@]1(C)O[C@@H]21	-14.9% (active)	7.54% (active)	72.7% (inactive)	28.4% (inactive)	41% (inactive)	-72.9% (active)	-67.8% (active)	13.8% (inactive)	-86.7% (active)	-61% (active)
COc1ccc(-c2nc3sccn3c2-c2ccnc(NCCNS(=O)(=O)c3ccc(C(F)(F)F)cc3)n2)cc1	15.5% (inactive)	4.55% (active)	37.1% (inactive)	46.1% (inactive)	15.4% (inactive)	13.4% (inactive)	-1.01% (active)	18.9% (inactive)	18.4% (inactive)	0.693% (active)
O=C(OCCCCOC(=O)n1cnc2ccccc21)n1cnc2ccccc21	99.7% (inactive)	97.4% (inactive)	105% (inactive)	98.3% (inactive)	103% (inactive)	88.8% (inactive)	91.3% (inactive)	92.5% (inactive)	105% (inactive)	103% (inactive)
COc1ccc(C(=O)N2CCN(C(=O)c3cc(OC)c(OC)c(OC)c3)CC2)cc1OCCCCOc1cc2c(cc1OC)C(=O)N1CCC[C@H]1C=N2	82.2% (inactive)	105% (inactive)	141% (inactive)	105% (inactive)	121% (inactive)	70.9% (inactive)	102% (inactive)	76.8% (inactive)	108% (inactive)	107% (inactive)
CNC(C)=O	95.3% (inactive)	95.1% (inactive)	92% (inactive)	94.4% (inactive)	106% (inactive)	103% (inactive)	89% (inactive)	92.1% (inactive)	106% (inactive)	98.8% (inactive)
COc1ccc2c(c1)NC(=O)CN2c1nc(C)nc2ccccc12	20.4% (inactive)	65.8% (inactive)	42.8% (inactive)	29.2% (inactive)	2.28% (active)	-5.74% (active)	-21.1% (active)	21.3% (inactive)	19.8% (inactive)	-35% (active)
O=C1CCC/C=C\C[C@H]2C=CC(=O)/C2=C/C[C@H](C/C=C\CC(F)(F)F)O1	-8.61% (active)	8.07% (active)	17.5% (inactive)	-11.7% (active)	-30.5% (active)	-24.4% (active)	-50.8% (active)	1.72% (active)	-73.9% (active)	-44.4% (active)

— PubChem BioAssay (NCI)
